NIH3T3 tox = cytotoxic compounds in NIH 3T3 cells | hit rate 4.3% among 94,000 | NIH 3T3 viability, CellTiter-Glo ATP luminescence, 48-72 h | Potency, µM (top dose mostly 96.7 µM), usual class: inhibitors | AID 1345082; also: nearly all actives have a fitted effect of over 55% in size
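Cells were seeded at 400 per well, treated with pin-transferred compound, and kept 48 or 72 hr at 37 °C before CellTiter-Glo addition and luminescence imaging of cellular ATP.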
SNCA expr inh = inhibitors of alpha-synuclein (SNCA) gene expression; HEK-293 SNCA-luciferase knock-in, luminescence, 24 h; Potency, µM (highest dose often 57.2 µM), hits mostly inhibitors; hit rate 0.17% among 140,000; also: nearly all actives have a fitted effect of over 45% in size
HEK293 tox = kills HEK 293 cells; Potency, µM (doses to about 115 µM), hits mostly inhibitors; AID 1345083; HEK 293 viability, ATP luminescence (CellTiter-Glo), 48-72 h; hit rate 6.6% among 94,000; also: nearly all actives have a fitted effect of over 60% in size
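CellTiter-Glo luminescence (cellular ATP) was read after 48 or 72 hr of compound exposure at 37 degree Celsius. Cells were HEK 293 plated at 250 cells/well.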
HEK293 viab = cell viability loss counter-screen; HEK-293-SNCA-luc viability, GF-AFC fluorescence, 24 h; AID 1671193; hit rate 0.12% among 150,000; Potency, µM (highest dose often 57.1 µM), usual class: cytotoxic; also: nearly all actives have a fitted effect of over 30% in size
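Cytotoxicity counterscreen: after 24 h compound treatment of genome-edited SNCA-luciferase HEK-293 cells, live-cell protease substrate GF-AFC read by fluorescence after 30 min; activity scaled between DMSO (0%) and medium-only (-100%), curves Hill-fitted.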
FLuc inh = inhibitors of firefly (Photinus pyralis) luciferase; P08659; purified P. pyralis luciferase, luminescence, biochemical; Potency, µM (highest dose often 115 µM), most hits filed as inhibitors; hit rate 2.5% among 76,000; AID 1347043; also: nearly all actives have a fitted effect of over 65% in size
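Purified P. pyralis luciferase (10nM final) in 50mM Tris acetate pH 7.5, 10mM Mg acetate, 0.01% Tween-20, 0.05% BSA with 10uM D-luciferin and 10uM ATP. Compounds titrated qHTS. Luminescence imaged on CCD.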
NPR1 antag = human Npr1 receptor antagonism; P16066; HEK293 hNpr1 GloSensor cGMP, ANP-stimulated luminescence; Potency, µM (highest dose often 46.3 µM), usual class: inhibitors; hit rate 1.6% among 76,000; AID 1347048; calls by dose curve; also: nearly all actives have a fitted effect of over 60% in size
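HEK293 cells stably expressing human Npr1 and cGMP GloSensor pGS-40F, loaded 2 h with 2% GloSensor reagent, given compound 30 min at room temperature. Luminescence read before and 20 min after 0.1 nM hNppA.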
Numbers stand for hits; i = inactive; ? = inconclusive; nt = no result shown; [ ] = remark or other dose. Shown are actives, neighbours in structure and some others; about 7.2% of the full set was active somewhere. Unless noted, calls follow the shape of the dose curve; as a rule, active = well fitted curve in the direction sought with a large enough effect; inconclusive = small, poorly fitted or top-dose-only effect, or another doubt; inactive = no such curve, though single readings can be large; an effect the other way counts as inactive or inconclusive.

SMILES	NIH3T3 tox	SNCA expr inh	HEK293 tox	HEK293 viab	FLuc inh	NPR1 antag
CN1CCN(C(CN)C2CCCCC2)CC1 (stereo unspecified)	45µM	i	?	i	nt	nt
COc1ccc(C(=O)N2CCCCCCNC(=O)[C@@H]3CCC[C@@H]32)c(OC)c1	i	i	i	i	i	i
CC(=O)NC1CCCN(Cc2ccc(-c3cc(C)cc(C)c3)cc2)C1 (stereo unspecified)	?	i	?	i[12.5 µM]	nt	nt
Cn1nc(-c2ccncc2)cc1NC(=O)c1ccccc1F	?	i	?	i	nt	nt
CCN1c2cc(C(=O)Nc3cccc(C)c3)ccc2C(=O)N2CCCCCC21 (stereo unspecified)	?	i	?	i[12.5 µM]	i	i
COc1ccccc1-c1[nH]nc2ncc(-c3cccnc3OC)nc12	10µM	i	10µM	i	i	i
COC(=O)c1c(-c2cccs2)csc1NC(=O)c1ccc(OC)c(OC)c1	nt	i	nt	i	nt	nt
COc1ccccc1-c1cnc2n[nH]c(-c3ccccc3)c2n1	79µM	?	?	i	i	i
COC(=O)N1CC(CN2C(=O)c3c(c(C)nn3-c3ccccc3)C2C)C1 (stereo unspecified)	i	nt	i	nt	nt	nt
COc1cccc(C(O)c2nc(C(=O)Nc3ccc4c(c3)CC(=O)N4)c(C)o2)c1 (stereo unspecified)	?	i	100µM	i	i	i
CC(C)C[C@@H]1N[C@H](C(=O)NCCCn2ccnc2)Cc2c[nH]c3cccc1c23	?	i	?	i	i	i
Cc1cccc(-c2cccc(CN3CCC(NC(=O)c4ccccc4C)CC3)c2)c1	32µM	i	40µM	i	nt	nt
Cc1nc(N2CCC(C(=O)NCc3ccc4c(c3)OCO4)CC2)cc(C(F)(F)F)n1	?	i	?	i	89.1µM	?
CC(=O)Nc1ccc(CN2CCN(c3cc(Cl)ncn3)C(=O)C2)cc1	35.5µM	i	10µM	i	i	i
COc1ccc(C2Cn3cnc(C(=O)N4CCC(C(=O)Nc5cccc(Cl)c5)CC4)c3CO2)cc1 (stereo unspecified)	i	i	?	i	40µM	i
COc1ccc(-c2nc3ccccc3o2)cc1NC(=O)c1cc(Br)ccc1OC	nt	?	nt	i	nt	nt
COc1ccc2c(c1)OC[C@@H]1CN(CCC#N)C(=O)CCN(C(=O)CC(C)C)[C@H]21	?	nt	i	nt	nt	nt
CCOC(=O)c1cccc(NC(=O)C2=CC(C)(C)Oc3ccc(OC)cc32)c1	28µM	nt	25µM	nt	nt	nt
CCc1ccc(NC(=O)Cn2ccn3nc4c(c3c2=O)CCCCC4)cc1	i	?	?	i	i	i
O=C(COc1ccccc1)N1CCC(Oc2cnc3c(ccn3-c3cncnc3)c2)CC1	i	?	89.1µM	?	i	i
COc1ccccc1NC(=O)CC1CCCN(c2cnn(CC3CC3)c(=O)c2)C1 (stereo unspecified)	35.5µM	?	i	i	i	i
COC[C@H]1CCCN1C(=O)[C@@H](C)C1CC[C@@]2(C)CC[C@H](NC(=O)c3cncnc3)[C@@H](C)[C@@H]2[C@H]1O (stereo partly specified)	i	i	i	i	i	i
Cc1ccsc1C(=O)N1CCCN(c2cc(-c3ccc(Cl)cc3)[nH]n2)CC1	?	i	32µM	i	i	?
CN(C)C(=O)N1CCn2nc(CNC(=O)c3cc4ccccc4n3C)cc2C1	i	i	i	i	i	i
O=C1c2cc(N3CCOCC3)nc(-c3cccc(F)c3)c2CN1CC1CC1	?	i	112µM	i	i	i
CC(=O)N1CCN(C(=O)c2nc3sccn3c2-c2ccccc2)CC1	i	i	i	i	nt	nt
COc1cc(CNC(=O)c2cccc3c2CCN3C(=O)C2CC2)cc(OC)c1	i	i	44.7µM	i	i	i
